The structures appear in SMILES notation. A number with no mark means an inactive call. Records with an inconclusive call do not appear. Activity calls are given as the source filed them. Unless noted, calls come from the whole dose curve.

The nature of experiment [1]: Nuclear factor erythroid 2-related factor 2/antioxidant responsive element (Nrf2/ARE) small molecule agonists: qHTS cell viability counter screen in human keratinocytes (AID 1919968; active = well fitted curve in the direction sought with a large enough effect in the repeat runs; an effect the other way counts as inactive or inconclusive; note: nearly all actives have a fitted effect of over 55% in size; note: potency is the fitted concentration of half-maximal effect). An outline of the steps:
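Measured as CellTiter-Fluor fluorescence, this readout tracks cytotoxicity in the same wells as the ARE-luciferase screen. HaCaT reporter cells (1,500/well) received compounds after a 5 h pre-incubation and were exposed for 23 h.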

Experiment [2] is described as follows: Nuclear factor erythroid 2-related factor 2/antioxidant responsive element (Nrf2/ARE) small molecule agonists: luciferase reporter gene qHTS assay in human keratinocytes (AID 1919969). Note: nearly all actives have a fitted effect of over 35% in size.
Experiment [3] deals with Gonadotropin-releasing hormone receptor (Homo sapiens) (UniProt P30968). In words: Human gonadotropin-releasing hormone receptor (GnRHR) small molecule agonists, calcium flux assay in GnRHR-HEK293 cells (AID 1920063). Note: nearly all actives have a fitted effect of over 35% in size. Put shortly: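 Fluorescence kinetics (480 nm excitation, 540 nm emission; 3 min, 1 s steps) report calcium mobilisation in human GnRHR-HEK293 cells in agonist mode. Dye incubation: 1 h, 37 C.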
On the technique in general: A change in cytosolic calcium serves as a functional read-out for many receptors and channels.

Experiment [4] concerns the target KiSS-1 receptor (Homo sapiens) (UniProt Q969F8). The experiment is described as follows: Human kisspeptin (KISS1R) small molecule agonists, calcium flux assay in KISS1R-HEK293 cells (AID 1920064; active = well fitted curve in the direction sought with a large enough effect in the repeat runs; an effect the other way counts as inactive or inconclusive). Put shortly:
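Measures KISS1R agonism through calcium-sensitive dye fluorescence in stably transfected HEK293 cells, read for 3 min after pin-tool compound delivery; 15-point titrations in triplicate.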

Experiment [5] in a line: G protein-coupled receptor (GPCR) small molecule agonists, calcium flux assay: HEK293 wild type cell line counter screen (AID 1920065). Put shortly:
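Readout: fluorescence at 480 nm excitation/540 nm emission, sampled at 1 s intervals for 3 min. Cells had been cultured 18 h, then dye-loaded 1 h at 37 C before compound or ATP addition.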

The nature of experiment [6]: p53 small molecule agonists, cell-based qHTS assay with human liver microsomes (AID 1963577).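 Note: p53 response element beta-lactamase reporter cells with liver microsomes plus NADPH.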 Put shortly: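 Metabolically competent format: test substances, human liver microsomes and NADPH (both 0.5 mg/mL final) incubated with p53RE-bla cells 16 h at 37 C. Beta-lactamase reporter signal then quantified by fluorescence.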
The nature of experiment [7]: p53 small molecule agonists, cell-based qHTS assay with rat liver microsomes (AID 1963578). An outline of the steps: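 Each plate received p53RE-bla cells, then compound, then rat liver microsomes and NADPH (both 0.5 mg/mL final). Plates were held 16 h at 37 C, and beta-lactamase activity was detected with LiveBLAzer over 2 h.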
Experiment [8] can be described thus: p53 small molecule agonists, cell-based qHTS assay with rat liver microsomes: qHTS cell viability counter screen (AID 1963580). Note: nearly all actives have a fitted effect of over 45% in size. Note: potency is the fitted concentration of half-maximal effect. An outline of the steps: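 Intracellular ATP, by CellTiter-Glo luminescence, defines viability. HCT-116 p53RE-bla cells, 4,000 per well, were compound-treated in the presence of rat liver microsomes and NADPH for 16 h at 37 C.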
Experiment [9] has as its target 5-hydroxytryptamine receptor 2A (Homo sapiens) (UniProt P28223). In words: 5-hydroxytryptamine receptor 2A (HTR2A) small molecule agonists, cell-based qHTS assay (AID 1963587). Note: nearly all actives have a fitted effect of over 30% in size. An outline of the steps:
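Kinetic calcium-flux fluorescence (2 min, 1 sec intervals) after compound addition in agonist mode. HTR2A-CHO cells were cultured 18 h, then dye-loaded 1 h at 37 C.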
(In qHTS, concentration-response curves come from the screen itself.)

Experiment [10] deals with Muscarinic acetylcholine receptor M1 (Homo sapiens) (UniProt P11229). The experiment is described as follows: Cholinergic receptor muscarinic 1 (CHRM1) small molecule antagonists, cell-based qHTS assay (AID 1963588). Note: nearly all actives have a fitted effect of over 40% in size. Note: potency is the fitted concentration of half-maximal effect. Put shortly:
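CHRM1-CHO calcium-flux assay, antagonist mode. Cells were seeded 18 h, dye-loaded 1 h at 37 C and given compound for 5 min at RT, then acetylcholine was added at 50nM. FDSS fluorescence was read 3 min; 15 concentrations, three runs.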

Experiment [11] has the same target. The experiment is described as follows: Cholinergic receptor muscarinic 1 (CHRM1) small molecule agonists, cell-based qHTS assay (AID 1963589). Note: nearly all actives have a fitted effect of over 35% in size. Put shortly: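 Each compound was tested at 15 concentrations across three independent runs on dye-loaded CHO cells stably expressing human CHRM1, reading intracellular calcium fluorescence kinetically at 1 sec intervals.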

Experiment [12] in a line: cAMP Responsive Elements (CRE) small molecule agonists, cell-based qHTS assay (AID 1963590). An outline of the steps: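 Cell line: CRE-bla HEK 293T; medium DMEM/10% dialyzed FBS/0.1 mM NEAA/1 mM pyruvate/25 mM HEPES; 3 h compound exposure; beta-lactamase FRET readout after 2 h substrate loading at RT.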
The nature of experiment [13]: cAMP Responsive Elements (CRE) small molecule antagonists, cell-based qHTS assay (AID 1963591; active = well fitted inhibition curve with a large enough effect in the signal ratio in the repeat runs, not every such curve was filed as active; the % refers to the signal ratio). An outline of the steps: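 Inhibition of NKH477-driven (0.25 uM final) CRE-beta-lactamase signal in HEK293T cells, 3 h compound exposure at 37 °C, detected by FRET substrate fluorescence.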
For experiment [14], the target named is D(2) dopamine receptor (Homo sapiens) (UniProt P14416). In words: Dopamine D2 receptor (DRD2) small molecule agonists, cell-based qHTS assay (AID 1963594). Note: nearly all actives have a fitted effect of over 35% in size. Put shortly:
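cAMP accumulation in DRD2-HEK293 cells measured by HTRF after 1 h detection; compounds added 10 min before NKH477 (200nM […]) forskolin-analogue stimulation, 30 min at room temperature, with Ro20-1724 present at 0.1 mM final.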

Experiment [15] is described as follows: p53 small molecule agonists, cell-based qHTS assay with human liver microsomes: qHTS cell viability counter screen (AID 1963579). Note: nearly all actives have a fitted effect of over 45% in size. An outline of the steps: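 Tox21 library compounds, delivered from DMSO stocks, were tested on p53RE-bla cells together with 0.5 mg/mL human liver microsomes and 0.5 mg/mL NADPH (final) over 16 h at 37 C; CellTiter-Glo luminescence served as the cytotoxicity measure.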

Experiment [16] is described as follows: p53 small molecule agonists, cell-based qHTS assay: qHTS cell viability counter screen (AID 1963581). Note: nearly all actives have a fitted effect of over 45% in size. Put shortly:
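In the same plates used for the p53 bla reporter, HCT-116 cells given compounds for 16 h at 37 C received CellTiter-Glo; luminescence was recorded 30 min later at room temperature.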

A short description of experiment [17]: p53 small molecule agonists, cell-based qHTS assay (AID 1963582; active = well fitted activation curve with a large enough effect in the signal ratio in the repeat runs, not every such curve was filed as active; the % refers to the signal ratio). An outline of the steps:
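Compounds are pin-transferred in DMSO onto p53RE-bla cells and incubated 16 h at 37 C. The B/G FRET beta-lactamase substrate is then applied for 2 h at RT and fluorescence recorded.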

The target of experiment [18] is 5-hydroxytryptamine receptor 2A (Homo sapiens) (UniProt P28223). In words: 5-hydroxytryptamine receptor 2A (HTR2A) small molecule antagonists, cell-based qHTS assay (AID 1963586). Note: nearly all actives have a fitted effect of over 45% in size. An outline of the steps: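 Antagonist-mode intracellular calcium assay: DOI (4 nM) added after 5 min compound pre-incubation at room temperature to dye-loaded HTR2A-CHO cells. Fluorescence followed for 3 min, sampled every second.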

The target of experiment [19] is Beta-2 adrenergic receptor (Homo sapiens) (UniProt P07550). In words: Adrenergic beta2 receptor (ADRB2) small molecule antagonists, cell-based qHTS assay (AID 1963592). Note: series mostly up to about 92 µM; nearly all actives have a fitted effect of over 50% in size. An outline of the steps: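 Cells (CHO, stable ADRB2 overexpression) incubated 18-20hr at 37C; compounds added from DMSO; agonist mix (1nM isoproterenol, 100uM IBMX, 25uM Ro-20-1724) added; 0.5hr RT; d2-cAMP and anti-cAMP-cryptate added; 1hr RT; 665/615 nm read.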

Experiment [20] has as its target D(2) dopamine receptor (Homo sapiens) (UniProt P14416). In words: Dopamine D2 receptor (DRD2) small molecule antagonists, cell-based qHTS assay (AID 1963595; active = well fitted inhibition curve with a large enough effect in the signal ratio in the repeat runs, with a control signal flat; the % refers to the signal ratio; note: potency is the fitted concentration of half-maximal effect). An outline of the steps: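 Antagonist mode in DRD2-HEK293 cells: after compound addition with 0.1 mM Ro20-1724, cells received quinpirole (12 nM) and NKH477 (200 nM) for 30 min at room temperature; HTRF cAMP read after 1 h detection.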
% is set by controls: 0 for no effect and ±100 for the full control effect.

Sequence of Gonadotropin-releasing hormone receptor (Homo sapiens) (P30968 whole entry, looked up): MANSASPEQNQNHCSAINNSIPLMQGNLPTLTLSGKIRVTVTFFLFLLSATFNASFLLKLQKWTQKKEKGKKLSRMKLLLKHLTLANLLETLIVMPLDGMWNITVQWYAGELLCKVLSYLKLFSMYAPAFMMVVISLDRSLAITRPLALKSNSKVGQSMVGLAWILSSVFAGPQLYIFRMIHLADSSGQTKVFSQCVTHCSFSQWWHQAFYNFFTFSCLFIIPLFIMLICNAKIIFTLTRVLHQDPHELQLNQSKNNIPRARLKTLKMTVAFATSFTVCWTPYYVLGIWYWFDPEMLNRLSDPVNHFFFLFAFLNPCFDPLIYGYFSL
Sequence of KiSS-1 receptor (Homo sapiens) (Q969F8 whole entry, looked up): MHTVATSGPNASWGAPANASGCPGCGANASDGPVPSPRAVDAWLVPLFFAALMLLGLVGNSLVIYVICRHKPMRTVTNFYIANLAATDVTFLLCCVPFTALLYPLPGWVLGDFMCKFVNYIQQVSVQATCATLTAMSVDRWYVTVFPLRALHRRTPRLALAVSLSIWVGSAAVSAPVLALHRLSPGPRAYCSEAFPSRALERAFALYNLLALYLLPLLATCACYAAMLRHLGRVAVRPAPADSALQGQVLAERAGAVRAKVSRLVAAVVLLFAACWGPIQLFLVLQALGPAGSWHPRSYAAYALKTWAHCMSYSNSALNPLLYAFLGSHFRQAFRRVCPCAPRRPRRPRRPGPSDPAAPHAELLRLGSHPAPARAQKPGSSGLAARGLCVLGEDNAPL
Sequence of D(2) dopamine receptor (Homo sapiens) (P14416 whole entry, looked up): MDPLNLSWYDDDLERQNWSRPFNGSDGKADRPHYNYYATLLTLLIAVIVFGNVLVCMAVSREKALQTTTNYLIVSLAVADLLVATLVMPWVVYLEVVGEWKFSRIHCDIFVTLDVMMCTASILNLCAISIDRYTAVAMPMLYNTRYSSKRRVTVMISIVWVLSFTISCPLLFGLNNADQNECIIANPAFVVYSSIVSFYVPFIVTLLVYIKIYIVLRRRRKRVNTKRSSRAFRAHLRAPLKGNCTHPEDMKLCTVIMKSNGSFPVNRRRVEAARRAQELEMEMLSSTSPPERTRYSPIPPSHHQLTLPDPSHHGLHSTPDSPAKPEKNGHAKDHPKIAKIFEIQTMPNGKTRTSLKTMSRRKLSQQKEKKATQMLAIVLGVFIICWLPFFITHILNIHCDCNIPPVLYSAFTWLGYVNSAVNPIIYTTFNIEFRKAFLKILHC
Sequence of 5-hydroxytryptamine receptor 2A (Homo sapiens) (P28223 whole entry, looked up): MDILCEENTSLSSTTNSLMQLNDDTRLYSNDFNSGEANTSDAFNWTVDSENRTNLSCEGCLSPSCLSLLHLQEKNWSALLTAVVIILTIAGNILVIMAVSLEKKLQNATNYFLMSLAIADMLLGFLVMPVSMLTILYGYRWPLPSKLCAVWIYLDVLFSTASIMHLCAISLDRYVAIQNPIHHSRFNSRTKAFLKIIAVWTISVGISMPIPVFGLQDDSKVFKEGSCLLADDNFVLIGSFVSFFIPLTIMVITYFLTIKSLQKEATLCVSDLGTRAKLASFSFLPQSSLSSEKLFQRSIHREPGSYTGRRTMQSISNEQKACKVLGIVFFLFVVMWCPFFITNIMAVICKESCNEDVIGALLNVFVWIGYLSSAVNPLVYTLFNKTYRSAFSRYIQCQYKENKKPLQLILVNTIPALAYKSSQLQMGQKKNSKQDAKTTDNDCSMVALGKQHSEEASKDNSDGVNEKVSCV
Sequence of Beta-2 adrenergic receptor (Homo sapiens) (P07550 whole entry, looked up): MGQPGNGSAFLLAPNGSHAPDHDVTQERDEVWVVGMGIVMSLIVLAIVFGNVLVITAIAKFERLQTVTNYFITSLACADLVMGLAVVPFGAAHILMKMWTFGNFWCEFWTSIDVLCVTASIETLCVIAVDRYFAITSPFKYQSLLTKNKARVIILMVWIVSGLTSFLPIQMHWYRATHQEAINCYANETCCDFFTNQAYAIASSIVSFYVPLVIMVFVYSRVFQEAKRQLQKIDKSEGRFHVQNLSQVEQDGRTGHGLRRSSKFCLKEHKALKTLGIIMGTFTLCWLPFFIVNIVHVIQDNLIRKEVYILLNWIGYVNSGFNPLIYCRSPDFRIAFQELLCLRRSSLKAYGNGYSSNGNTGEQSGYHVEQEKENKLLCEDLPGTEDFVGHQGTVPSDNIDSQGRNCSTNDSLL
Sequence of Muscarinic acetylcholine receptor M1 (Homo sapiens) (P11229 whole entry, looked up): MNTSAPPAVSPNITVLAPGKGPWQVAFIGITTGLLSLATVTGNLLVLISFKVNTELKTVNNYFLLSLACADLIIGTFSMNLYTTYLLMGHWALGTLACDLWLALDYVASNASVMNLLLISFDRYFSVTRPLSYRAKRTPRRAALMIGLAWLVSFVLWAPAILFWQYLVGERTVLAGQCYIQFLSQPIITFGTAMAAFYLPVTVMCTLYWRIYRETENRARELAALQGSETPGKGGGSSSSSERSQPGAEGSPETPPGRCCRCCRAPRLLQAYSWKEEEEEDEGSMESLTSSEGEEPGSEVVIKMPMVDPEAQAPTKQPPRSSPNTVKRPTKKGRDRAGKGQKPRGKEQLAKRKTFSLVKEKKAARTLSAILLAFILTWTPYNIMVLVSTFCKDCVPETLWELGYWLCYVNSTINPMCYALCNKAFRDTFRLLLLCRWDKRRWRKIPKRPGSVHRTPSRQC

In the case of `CNCCC(Oc1ccccc1OC)c1ccccc1` (stereo not drawn), the Potency result in experiment [1], in experiment [2], in [3], in [6], in experiment [7] and in experiment [8] was “inactive” each time. Besides, the Potency result in [9], in experiment [11], in experiment [12], in experiment [13] and in experiment [14] was “inactive” throughout. Moreover, the result in experiment [4] and in [5] was inactive. The Potency in experiment [10] is 16.3 µM (active).
`CCCCCCCCCCOc1cc2c(=O)c(C(=O)OCC)c[nH]c2cc1OCC`: the activity change, negative = cytotoxicity in experiment [1] is -4.24% [at 8.39 µM]; in experiment [15], 0.282% [at 5.99 µM]; in experiment [8], 11.2% [at 5.99 µM]; in experiment [16], -13% [at 5.99 µM]. Further, the activity, positive = activation in [2] is -2.6% [at 8.39 µM]. Besides, the activity change in experiment [3] was 0.343% [at 5.22 µM, hits give high values]. Besides, the activation in experiment [4] is -0.128% [at 6.97 µM]; in [5] it was 0.101% [at 5.23 µM]; in [6], 2.59% [at 5.99 µM]; in experiment [17] it was 4.71% [at 5.99 µM]; in experiment [9] it was 1.5% [at 7.02 µM]; in experiment [11], 0.0185% [at 6.97 µM]. Also, the activation in [12] is 0.069% [at 8.39 µM]; in experiment [14] it was -15.9% [at 8.39 µM]. In addition, the activity, negative = inhibition in experiment [18] is 23.4% [at 5.62 µM]; in [10], -9.72% [at 5.58 µM]. The activity change, negative = inhibition is 0.102% [at 8.39 µM] in experiment [13], 4.81% [at 8.39 µM] in experiment [19] and 8.14% [at 8.38 µM] in [20].
Take `CC(C)C1OCCN1CCOC(=O)NCCCCCCNC(=O)OCCN1CCOC1C(C)C` (stereo not drawn): the Potency entry in experiment [1], in experiment [2], in experiment [3], in [6], in [15] and in [8] was “inactive” throughout. The Potency entry in experiment [16], in experiment [17], in experiment [18], in experiment [9], in experiment [10] and in experiment [11] was “inactive” throughout. The Potency entry in experiment [12], in experiment [13], in [19], in [14] and in [20] was “inactive” throughout. Besides, the result in experiment [4] and in [5] was inactive.
On to `O=C(O)CC(C(=O)O)S(=O)(=O)O` (stereo not drawn), for which the Potency entry in experiment [1], in experiment [2], in experiment [3], in experiment [6], in experiment [7] and in [16] was “inactive” in each case. Besides, the Potency entry in experiment [17], in experiment [18], in experiment [9], in experiment [10], in [11] and in [12] was “inactive” in each case. Moreover, the Potency result in experiment [13], in [19], in experiment [14] and in [20] was “inactive” each time. The result in [4] and in [5] was inactive.
As for `NC(=O)NC(=O)Cc1ccccc1`, the Potency entry in experiment [1], in experiment [2], in [3], in experiment [6], in experiment [7] and in experiment [16] was “inactive” throughout. For the same compound, the Potency entry in experiment [17], in experiment [12], in [13], in experiment [19] and in experiment [20] was “inactive” in each case. In addition, the result in [4] and in experiment [5] was inactive.
On to `CCCC(=O)OC(=O)CCC`, for which the Potency entry in experiment [1], in [2], in experiment [3], in [6], in [15] and in experiment [8] was “inactive” throughout. In addition, the Potency entry in [16], in experiment [17], in [18], in experiment [9], in experiment [10] and in experiment [11] was “inactive” each time. In addition, the Potency entry in experiment [13], in experiment [19], in [14] and in experiment [20] was “inactive” throughout. Further, the outcome in [4] and in experiment [5] was inactive.
Turning to `CCCCCCCCCCCCc1ccc(O)cc1`, the Potency in experiment [1] was 27.3 µM (active); in [8], 40.8 µM (active); in experiment [20] it was 61.1 µM (active). For the same compound, the Potency result in experiment [2], in [3], in experiment [6], in experiment [7], in experiment [18] and in experiment [19] was “inactive” each time. In experiment [14], the Potency result was “inactive”. Besides, the result in experiment [4] and in experiment [5] was inactive.

The record behind these values is PubChem BioAssay (Tox21).
